The values that follow come from PubChem BioAssay (NCI).

About 83,000 compounds went through this panel and 20% of them were active in at least one assay; those are over-represented in the sample as a whole.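 Interpretation: 100, growth as untreated; towards 0, rising growth inhibition; 0, no net growth; 0 to -100, cell death. Compounds scoring below 10 were considered active.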 Unmarked numbers belong to inactive results. Calls of active or inactive are those of the source.

Some test systems named below: T-47D breast; BT-549 breast; MDA-MB-435 melanoma; SW-620 colon; MCF7 breast; HCT-116 colon; HCC-2998 colon; KM12 colon.
Holding throughout (assay): NCI-60 one-dose screen, 48 h (100 = growth as untreated, 0 = no growth, -100 = all killed)
Common to all, as to conditions: 10 µM unless noted

As for `COc1cc2nccc(Oc3ccc(NC(=O)C4(C(=O)Nc5ccc(F)cc5)CC4)cc3)c2cc1O`, the growth in the assay on T-47D breast is 55.3%; with BT-549 breast, 79.9%; in the assay with MDA-MB-435 melanoma it was 52.6%; with SW-620 colon, 34.4%; in the assay on MCF7 breast it was 51.2%; in the assay with HCT-116 colon, 52%. The growth was 79.3% in the assay on HCC-2998 colon and 22.5% in the assay on KM12 colon.

Turning to `Cc1c(-c2ccc(-c3ccccc3F)cc2)nc2ccc(F)cc2c1C(=O)O`, the growth with T-47D breast was 59.2%; in the assay on BT-549 breast, 45.5%; in the assay with MDA-MB-435 melanoma it was 34.9%; with SW-620 colon, 38.9%; in the assay on MCF7 breast, 28.4%; in the assay on HCT-116 colon, 21%. The figures for the growth in the assay with HCC-2998 colon and in the assay with KM12 colon were 37.7% and 35.2%, respectively.

For the compound `NC(=S)N/N=C(/c1cccs1)C1CC1`, the growth in the assay with T-47D breast is 20.6%; in the assay on BT-549 breast it was 97.8%; with MDA-MB-435 melanoma it was 87.4%; with SW-620 colon, 71.6%; in the assay on MCF7 breast, 22.5%; with HCT-116 colon, 7.8% (active). Further, the growth with HCC-2998 colon was 96.9%; with KM12 colon, 105%.

For the compound `COc1ccc2[nH]c(C(=O)OCc3ccc4cccc(O)c4n3)cc2c1`, the growth with T-47D breast is -53.9% (active); in the assay with BT-549 breast it was -79.3% (active); with MDA-MB-435 melanoma, -86.2% (active); with SW-620 colon, -72.8% (active); with MCF7 breast, -39% (active); with HCT-116 colon it was -77.7% (active). Besides, the values for the growth in the assay with HCC-2998 colon and in the assay with KM12 colon were -35.8% (active) and 10.7%, respectively.

Consider `CC1=C(C(=O)Nc2ccc(F)cc2)C(c2ccc(C)cc2)C2=C(CC(C)(C)CC2=O)N1` (stereo unspecified), for which the growth in the assay on T-47D breast was 85.2%; in the assay on BT-549 breast it was 97.2%; in the assay on MDA-MB-435 melanoma it was 94.9%; in the assay on SW-620 colon, 81.9%; in the assay with MCF7 breast it was 91.1%; in the assay with HCT-116 colon, 96.3%. Besides, the growth with HCC-2998 colon was 107%; in the assay with KM12 colon it was 102%.

`CCCCN(CCCC)CCC(=O)c1ccc(OC)c2ccccc12`: the growth with T-47D breast is 41.4%; in the assay on BT-549 breast, 108%; in the assay with MDA-MB-435 melanoma, 83.3%; in the assay with SW-620 colon it was 61.5%; in the assay on MCF7 breast, 15.1%; in the assay on HCT-116 colon, 72.1%. The figures for the growth with HCC-2998 colon and in the assay with KM12 colon were 105% and 71.1%, respectively.

With `COc1cc(C2=NOC(c3cc(OC)c(OC)c(OC)c3)C2)ccc1OCCCCOc1cc2c(cc1OC)C(=O)N1CCC[C@H]1C=N2` (stereo partly specified), the growth is -11.9% (active) in the assay on T-47D breast; -96.8% (active) in the assay with BT-549 breast; -74.1% (active) with MDA-MB-435 melanoma; -31.7% (active) in the assay on SW-620 colon; -5.09% (active) in the assay with MCF7 breast; 2.63% (active) with HCT-116 colon. Besides, the growth was -57.4% (active) with HCC-2998 colon and -24.3% (active) in the assay with KM12 colon.

As for `N#Cc1nc(-c2ccc(Cl)cc2)cc(-c2ccc(Nc3nc(N4CCCCC4)nc(N4CCCCC4)n3)cc2)c1N`, the growth was 100% in the assay with T-47D breast; 99.2% with BT-549 breast; 106% in the assay with MDA-MB-435 melanoma; 99.3% in the assay with SW-620 colon; 99.6% in the assay with MCF7 breast; 102% in the assay on HCT-116 colon. Also, the growth in the assay with HCC-2998 colon is 112%; in the assay on KM12 colon, 107%.

For `O=C(Oc1c(Cl)c(Cl)c(Cl)c(Cl)c1Cl)C1CCCN1C(=O)OCc1ccccc1` (stereo unspecified), the growth was 2.01% (active) in the assay on T-47D breast; 54.9% with BT-549 breast; 84.2% with MDA-MB-435 melanoma; 22.2% with SW-620 colon; 29.6% in the assay on MCF7 breast; 15.9% with HCT-116 colon. The growth is 49.1% in the assay with HCC-2998 colon and 23.6% in the assay on KM12 colon.

In the case of `COC(=O)CNS(=O)(=O)c1ccc2c(c1)Cc1cc(S(=O)(=O)NCC(=O)OC)ccc1-2`, the growth with T-47D breast was 99.5%; with BT-549 breast it was 100%; with MDA-MB-435 melanoma, 103%; in the assay with SW-620 colon, 102%; in the assay on MCF7 breast, 95.5%; in the assay with HCT-116 colon it was 109%. The growth is 111% in the assay on HCC-2998 colon and 109% with KM12 colon.

On to `NCCCOc1cc2ccccc2cc1C(=O)NCCCOc1cc2ccccc2cc1C(=O)Nc1ccc(Cl)cc1O`, for which the growth with T-47D breast is -67.6% (active); with BT-549 breast it was -39.8% (active); in the assay with MDA-MB-435 melanoma, -85.5% (active); with SW-620 colon, -73.9% (active); with MCF7 breast it was -93.5% (active); in the assay with HCT-116 colon it was -85.8% (active). Further, the growth is -92.3% (active) in the assay on HCC-2998 colon and -2.6% (active) in the assay on KM12 colon.

Regarding `C=CCn1c(C)nc2cc(Nc3nc(Nc4ccc5nc(C)n(CC=C)c5c4)nc4ccccc34)ccc21`, the growth was 96% with T-47D breast; 106% in the assay on BT-549 breast; 108% in the assay with MDA-MB-435 melanoma; 106% with SW-620 colon; 92.4% in the assay with MCF7 breast; 98.9% in the assay with HCT-116 colon. For the same compound, the growth in the assay with HCC-2998 colon is 104%; in the assay on KM12 colon, 109%.

Consider `Oc1ccc(Nc2ncnc3c2sc2ncccc23)cc1`, for which the growth was 51% with T-47D breast; 47.3% in the assay on BT-549 breast; 36.5% in the assay on MDA-MB-435 melanoma; 44.1% in the assay with SW-620 colon; 18.8% with MCF7 breast; 27.5% in the assay on HCT-116 colon. Moreover, the growth in the assay on HCC-2998 colon was 69.4%; with KM12 colon, 50.6%.

Turning to `COc1ccc(C(=O)C(CN(C)C)c2ccccc2)cc1` (stereo unspecified), the growth was 9.93% (active) in the assay on T-47D breast; 12.9% with BT-549 breast; 25.4% with MDA-MB-435 melanoma; -84.7% (active) in the assay on SW-620 colon; -1.32% (active) in the assay on MCF7 breast; -99.1% (active) in the assay on HCT-116 colon. Further, the figures for the growth in the assay with HCC-2998 colon and in the assay with KM12 colon were 93.9% and 6.49% (active), respectively.

`COc1cccc(NC(=O)c2c(-c3ccccc3)c(-c3ccccc3)n[nH]c2=O)c1`: the growth in the assay on T-47D breast was 87.5%; in the assay on BT-549 breast, 102%; with MDA-MB-435 melanoma, 98%; in the assay on SW-620 colon, 98.7%; with MCF7 breast, 95.9%; in the assay with HCT-116 colon, 94.9%. The growth in the assay on HCC-2998 colon is 94.4%; in the assay on KM12 colon it was 103%.

Consider `COC(=O)c1cc(Cl)cc([N+](=O)[O-])c1O`, for which the growth with T-47D breast was 101%; in the assay on BT-549 breast, 108%; with MDA-MB-435 melanoma, 99.3%; in the assay with SW-620 colon it was 102%; with MCF7 breast, 113%; with HCT-116 colon, 101%. The growth in the assay with HCC-2998 colon is 104%; in the assay on KM12 colon, 109%.

For `CCOCC(O)(c1ccc(Cl)cc1)c1ccc(Cl)cc1`, the growth with T-47D breast is 98.5%; in the assay with BT-549 breast it was 115%; with MDA-MB-435 melanoma it was 102%; in the assay on SW-620 colon, 97.4%; with MCF7 breast, 110%; in the assay with HCT-116 colon, 93%. The growth is 109% in the assay on HCC-2998 colon and 90.4% with KM12 colon.
